The structures appear in SMILES notation. Inconclusive results are not listed. Active and inactive are the calls of the source. Calls come from the whole dose curve; as a rule, active = well fitted inhibition curve with a large enough effect; inconclusive = small, poorly fitted or top-dose-only effect; inactive = flat fitted curve, though single readings scatter.

Experiment in all cases: qHTS profiling for inhibitors of Plasmodium falciparum proliferation (AID 504749); note: nearly all actives have a fitted effect of over 60% in size
Details in all cases: P. falciparum in erythrocytes, SYBR Green DNA, 72 h; series mostly up to 28.7 µM
(In general: Quantitative high-throughput screening tests each substance at several concentrations.)

Test [1] has as its system CP325. The gist of the method:
(§1)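 SYBR Green fluorescence (ex 485 nm, em 535 nm) reports parasite DNA after 72 h compound exposure of infected red cells at 0.3% parasitemia, 2.5% hematocrit; signal normalized to 0.29 uM artemisinin and vehicle wells.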

For test [2], the system named is CP329. The gist of the method:
as §1

Test [3] concerns DFO2036. The gist of the method: as §1
The subject of test [4] is DIV14. The gist of the method:
as §1

The subject of test [5] is DIV17. The gist of the method:
as §1

For test [6], the system named is DIV30. The gist of the method: as §1
Test [7] deals with Dd2. The gist of the method:
as §1

Test [8] relates to FAB9. The gist of the method:
as §1

Test [9] concerns HB3. The gist of the method:
as §1

Test [10] relates to ICS. The gist of the method:
as §1

Test [11] relates to P94_40. The gist of the method:
as §1

Test [12] relates to ECU. The gist of the method:
as §1

Test [13] deals with JCK. The gist of the method: as §1
Test [14] has as its system PAD. The gist of the method:
as §1

Test [15] deals with PC15. The gist of the method: as §1
Test [16] has as its system GB4. The gist of the method: as §1
Test [17] relates to N140. The gist of the method: as §1
The subject of test [18] is P93_24. The gist of the method: as §1
For test [19], the system named is PC26. The gist of the method: as §1
Test [20] deals with CP335. The gist of the method:
as §1
Potency is the fitted concentration of half-maximal effect.

Turning to `CN1CCCC(n2nc(Cc3ccc(Cl)cc3)c3ccccc3c2=O)CC1` (configuration not stated), the Potency result in test [1], in test [2], in test [3], in test [6], in test [8] and in test [9] was “inactive” throughout. Besides, the Potency entry in test [11] was “inactive”. Moreover, the Potency in test [4] is 7.57 µM (active); in [5] it was 7.57 µM (active); in test [7], 11.2 µM (active); in test [10], 8.91 µM (active).

`CC(C)(C)C(=O)OCOP(=O)(COCCn1cnc2c(N)ncnc21)OCOC(=O)C(C)(C)C`: the Potency entry in test [1], in test [2], in test [6], in test [12], in test [8] and in test [13] was “inactive” throughout. For the same molecule, the Potency result in test [14] was “inactive”.

For the molecule `O=C(O)c1cn(C2CC2)c2cc(N3CCNCC3)c(F)cc2c1=O`, the Potency result in test [5], in [12], in test [8], in [13], in [14] and in [15] was “inactive” each time. Also, the Potency in test [7] and in [10] was 3.16 µM (active) throughout.

`COc1cccc(N(C)C(=S)Oc2ccc3c(c2)CCCC3)n1`: the Potency result in test [1], in test [2], in test [3], in [5], in [7] and in [12] was “inactive” in each case. In addition, the Potency entry in test [8], in [16], in [9], in test [13], in test [17] and in [18] was “inactive” in each case. For the same molecule, the Potency entry in test [14], in [15] and in test [19] was “inactive” in each case.

Consider `N[C@@H](Cc1ccc(O)c(O)c1)C(=O)O`, for which the Potency entry in test [1], in test [2], in test [4], in test [5], in test [6] and in [16] was “inactive” in each case. For the same molecule, the Potency result in test [19] was “inactive”.

For `CNCC[C@H](Oc1cccc2ccccc12)c1cccs1`, the Potency entry in test [1], in test [2] and in [8] was “inactive” throughout. Moreover, the Potency in test [5] is 3.01 µM (active); in test [6], 10.7 µM (active); in test [7], 6.31 µM (active); in test [12] it was 11.2 µM (active); in test [16] it was 12 µM (active); in test [10], 3.16 µM (active). Moreover, the Potency in test [17] was 8.91 µM (active); in test [18] it was 3.16 µM (active); in test [11], 10 µM (active); in test [14], 11.2 µM (active); in [15], 5.01 µM (active); in test [19], 8.49 µM (active).

Consider `CCCCOc1ccc(CC(=O)NO)cc1`, for which the Potency in [2] is 3.22 µM (active); in test [20] it was 1.61 µM (active); in [3] it was 2.82 µM (active); in test [4], 1.44 µM (active); in test [5], 2.87 µM (active); in test [6], 2.56 µM (active). The Potency in test [7] was 3.55 µM (active); in test [16], 3.22 µM (active); in [9] it was 3.98 µM (active); in test [10], 3.16 µM (active); in test [17], 3.98 µM (active); in [18], 1.58 µM (active). The Potency was 2 µM (active) in test [11] and 1.41 µM (active) in [14]. Besides, the Potency result in test [15] was “inactive”.

Take `COc1cc([C@@H]2c3cc4c(cc3[C@H](O)[C@H]3COC(=O)[C@H]23)OCO4)cc(OC)c1OC`: the Potency in test [1] is 13.5 µM (active); in test [20], 3.38 µM (active); in test [3], 2.82 µM (active); in test [4] it was 2.13 µM (active); in [5] it was 1.69 µM (active); in test [6] it was 6.75 µM (active). Also, the Potency is 2.24 µM (active) in [7]; 3.55 µM (active) in test [12]; 6.31 µM (active) in test [8]; 3.38 µM (active) in [16]; 1.78 µM (active) in test [9]; 0.891 µM (active) in [10]. Also, the Potency was 2.82 µM (active) in test [17]; 2.24 µM (active) in test [18]; 2.51 µM (active) in test [11]; 3.55 µM (active) in test [14]; 1.78 µM (active) in test [15]; 8.49 µM (active) in [19].

As for `CN(C)CCc1c[nH]c2ccc(CS(=O)(=O)N3CCCC3)cc12`, the Potency entry in test [1], in test [2], in [3], in test [4], in test [5] and in [6] was “inactive” each time. The Potency result in test [7], in test [12], in test [8], in test [16], in test [9] and in test [10] was “inactive” each time. The Potency result in test [13], in test [17], in [18], in test [11], in test [14] and in [15] was “inactive” in each case. Besides, the Potency entry in test [19] is “inactive”.

For the molecule `C[C@@H](NCCCc1cccc(C(F)(F)F)c1)c1cccc2ccccc12`, the Potency in test [1] is 15.1 µM (active); in [3] it was 11.2 µM (active); in [4], 6.01 µM (active); in test [5], 5.36 µM (active); in test [6] it was 7.57 µM (active); in test [7], 5.01 µM (active). Besides, the Potency in test [12] was 3.16 µM (active); in [16] it was 12 µM (active); in test [9], 12.6 µM (active); in [10], 1.78 µM (active); in test [17] it was 2.82 µM (active); in [18], 6.31 µM (active). Moreover, the Potency is 5.01 µM (active) in test [11], 2 µM (active) in test [14], 11.2 µM (active) in test [15] and 4.78 µM (active) in [19]. In [8], the Potency entry is “inactive”.

Take `CC(C)OC(=O)C(C(=O)OC(C)C)=C1SC=CS1`: the Potency entry in test [1], in test [2], in test [3], in [5], in test [7] and in test [12] was “inactive” throughout. Also, the Potency result in test [8], in test [16], in test [9], in [10], in [13] and in test [17] was “inactive” throughout. Further, the Potency entry in test [18], in [14], in test [15] and in test [19] was “inactive” throughout.

Take `CCn1cc(C(=O)O)c(=O)c2cc(F)c(N3CCN(C)CC3)cc21`: the Potency entry in test [1], in test [2], in test [4], in test [5], in test [6] and in test [8] was “inactive” in each case. For the same molecule, the Potency entry in [16], in [9], in test [13], in test [17], in test [14] and in [15] was “inactive” each time. Also, in test [19], the Potency result is “inactive”. In addition, in test [7], the Potency is 12.6 µM (active).

With `CCOC(=O)c1ccc(OC(=O)CCCCCN=C(N)N)cc1`, the Potency result in test [1], in test [2], in test [3], in [6], in test [7] and in test [8] was “inactive” each time. Besides, the Potency entry in [13] and in test [11] was “inactive” each time. In addition, the Potency in test [5] is 4.55 µM (active); in [9], 4.47 µM (active); in test [10], 2 µM (active).

With `CCCCCCNC(=O)n1cc(F)c(=O)[nH]c1=O`, the Potency is 5.36 µM (active) in test [20]; 5.36 µM (active) in [4]; 8.49 µM (active) in [5]; 13.5 µM (active) in test [6]; 8.49 µM (active) in test [16]; 8.91 µM (active) in test [9]. The Potency is 4.47 µM (active) in test [10] and 10 µM (active) in test [14].

`CNC(=O)c1cc(Oc2ccc(NC(=O)Nc3ccc(Cl)c(C(F)(F)F)c3)cc2)ccn1`: the Potency in test [4] was 2.69 µM (active); in test [5], 3.01 µM (active); in test [6], 1.07 µM (active); in [12], 8.91 µM (active); in test [16] it was 13.5 µM (active); in test [9], 11.2 µM (active). Further, the Potency was 1.12 µM (active) in [10]; 5.01 µM (active) in test [17]; 10 µM (active) in test [18]; 2.24 µM (active) in [14]; 7.08 µM (active) in test [15]; 3.38 µM (active) in [19]. For the same molecule, the Potency result in test [8] was “inactive”.

For `CC(N)C12CC3CC(CC(C3)C1)C2` (configuration not stated), the Potency result in test [3], in test [7], in test [12], in test [8], in test [9] and in test [10] was “inactive” throughout. Further, the Potency entry in test [14], in [15] and in test [19] was “inactive” in each case. In addition, in [16], the Potency is 6.75 µM (active).

For the molecule `Cc1oc(=O)oc1CN1CCN(c2cc3c(cc2F)c(=O)c(C(=O)O)c2n3C(C)S2)CC1` (configuration not stated), the Potency in [20] was 6.01 µM (active); in test [3], 7.94 µM (active); in [4], 15.1 µM (active); in test [5], 16.9 µM (active); in test [7], 7.08 µM (active); in test [12], 10 µM (active). Besides, the Potency is 7.57 µM (active) in test [16]; 8.91 µM (active) in test [9]; 7.08 µM (active) in test [10]; 5.01 µM (active) in test [18]; 7.94 µM (active) in [11].

For the molecule `Oc1c(Cl)cc(Cl)c2cccnc12`, the Potency in test [2] was 10.7 µM (active); in test [3], 10 µM (active); in test [16], 12 µM (active); in [10], 7.94 µM (active); in test [17] it was 12.6 µM (active); in [11], 11.2 µM (active). Also, the Potency result in test [7], in test [8], in [9], in test [13], in test [15] and in test [19] was “inactive” each time.
